# Where “and” joins values, the source holds several entries; their conditions need not be identical. Equal values may be shown once. Where a structure was tested more than once in an assay, its records may differ in their call. Calls of active or inactive are those of the source. How the source made its calls: active means hit-call score of the fitted dose curve at least 0.9, where 1 is the maximum; inactive means score below 0.9.
# Columns and labels:
# [1] = read-out: Interleukin-8 (IL8), CXCL8 (gene 3576); assay: BSK_KF3CT_IL8: BioMAP Diversity Plus: KF3CT Assay for Interleukin-8 (IL8) Biomarker Activity (AID 2284254); conditions: primary human keratinocytes with fibroblasts
# Procedure, shortened: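 Human keratinocyte/foreskin fibroblast co-culture dosed 24 h; IL-8 measured by ELISA relative to DMSO. Parallel cultures stained with SRB for total protein to flag cytotoxicity.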
# [2] = read-out: Macrophage Inflammatory Protein-1 Alpha (MIP1a), CCL3 (gene 6348); assay: BSK_IMphg_MIP1a: BioMAP Diversity Plus: IMphg Assay for Macrophage Inflammatory Protein-1 Alpha (MIP1a) Biomarker Activity (AID 2284255); conditions: primary human endothelial cells with macrophages
# Procedure, shortened: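 MIP-1a protein levels were quantified by ELISA after 24 h treatment of human endothelial cell–macrophage co-cultures, compared with DMSO. Parallel cultures were fixed with TCA and stained with 0.1% SRB to gauge overt cytotoxicity.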
# [3] = read-out: CD69, CD69 (gene 969); assay: BSK_IMphg_CD69: BioMAP Diversity Plus: IMphg Assay for CD69 Biomarker Activity (AID 2284257); conditions: primary human endothelial cells with macrophages
# Procedure, shortened: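 Readout is ELISA for CD69 in primary human venular endothelial cell/macrophage co-culture, taken at 24 h post-dosing. SRB staining of parallel cultures gauged overt cytotoxicity; signal increase versus DMSO defined activity.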
# [4] = read-out: Eotaxin 3, CCL26 (gene 10344); assay: BSK_BF4T_Eotaxin3: BioMAP Diversity Plus: BF4T Assay for Eotaxin 3 Biomarker Activity (AID 2284258); conditions: primary human bronchial epithelial cells with fibroblasts
# Procedure, shortened: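 ELISA measurement of Eotaxin-3 after 24 h chemical exposure in a bronchial epithelial/dermal fibroblast co-culture, with DMSO as baseline. Parallel SRB staining (0.1% SRB after 10% TCA fixation, 560 nm) flagged overt cytotoxicity.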
# [5] = read-out: Monocyte Chemoattractant Protein-1 (MCP1), CCL2 (gene 6347); assay: BSK_BF4T_MCP1: BioMAP Diversity Plus: BF4T Assay for Monocyte Chemoattractant Protein-1 (MCP1) Biomarker Activity (AID 2284259); conditions: primary human bronchial epithelial cells with fibroblasts
# Procedure, shortened: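 MCP-1 ELISA readout taken 24 h after dosing in the BF4T system (bronchial epithelial cells plus dermal fibroblasts). Parallel SRB total-protein staining flagged cytotoxicity; DMSO served as baseline, positive fitting direction.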
# [6] = read-out: Intercellular Adhesion Molecule 1 (ICAM1), ICAM1 (gene 3383); assay: BSK_BF4T_ICAM1: BioMAP Diversity Plus: BF4T Assay for Intercellular Adhesion Molecule 1 (ICAM1) Biomarker Activity (AID 2284260); conditions: primary human bronchial epithelial cells with fibroblasts
# Procedure, shortened: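 ICAM-1 levels measured by ELISA after 24 h chemical treatment of bronchial epithelial cell/dermal fibroblast co-cultures, read against DMSO baseline. Overt cytotoxicity checked in parallel cultures by sulforhodamine B staining.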
# [7] = read-out: Interleukin-8 (IL8), CXCL8 (gene 3576); assay: BSK_MyoF_IL8: BioMAP Diversity Plus: MyoF Assay for Interleukin-8 (IL8) Biomarker Activity (AID 2284261); conditions: primary human lung fibroblasts
# Procedure, shortened: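 Human lung fibroblast (MyoF system) cultures dosed for 24 h, then IL-8 measured by ELISA. Response taken relative to DMSO; parallel SRB total-protein staining for cytotoxicity.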
# [8] = read-out: CD90, THY1 (gene 7070); assay: BSK_BF4T_CD90: BioMAP Diversity Plus: BF4T Assay for CD90 Biomarker Activity (AID 2284262); conditions: primary human bronchial epithelial cells with fibroblasts
# Procedure, shortened: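 CD90 levels by ELISA after 24 h treatment of human bronchial epithelial cell/dermal fibroblast cultures, analysed versus DMSO. Overt cytotoxicity checked in parallel cultures by sulforhodamine B staining.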
# [9] = read-out: Interleukin-8 (IL8), CXCL8 (gene 3576); assay: BSK_BF4T_IL8: BioMAP Diversity Plus: BF4T Assay for Interleukin-8 (IL8) Biomarker Activity (AID 2284263); conditions: primary human bronchial epithelial cells with fibroblasts
# Procedure, shortened: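 Human bronchial epithelial cells with dermal fibroblasts co-culture; IL-8 measured by ELISA 24 hours after dosing, fitted vs DMSO. Cytotoxicity tracked in parallel cultures by SRB total-protein staining.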
# [10] = read-out: Interleukin-1 alpha (IL1a), IL1A (gene 3552); assay: BSK_BF4T_IL1a: BioMAP Diversity Plus: BF4T Assay for Interleukin-1 alpha (IL1a) Biomarker Activity (AID 2284264); conditions: primary human bronchial epithelial cells with fibroblasts
# Procedure, shortened: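 ELISA read-out of IL-1α from bronchial epithelial cell/dermal fibroblast co-cultures 24 h after compound addition. Increases scored against DMSO negative control. Cytotoxicity monitored by sulforhodamine B staining of parallel cultures.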
# [11] = read-out: Decorin, DCN (gene 1634); assay: BSK_MyoF_Decorin: BioMAP Diversity Plus: MyoF Assay for Decorin Biomarker Activity (AID 2284265); conditions: primary human lung fibroblasts
# Procedure, shortened: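 Human lung fibroblast cultures were dosed for 24 h, and decorin was then measured by ELISA. Parallel cultures were stained with sulforhodamine B for total protein as a cytotoxicity check. Gain of signal was fitted relative to DMSO.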
# [12] = read-out: KRT18 (gene 3875); assay: BSK_BF4T_Keratin818: BioMAP Diversity Plus: BF4T Assay for Keratin 818 Biomarker Activity (AID 2284266); conditions: primary human bronchial epithelial cells with fibroblasts
# Procedure, shortened: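 Keratin 8/18 levels quantified by ELISA after 24 h chemical treatment of bronchial epithelial cell/dermal fibroblast co-cultures, fitted in positive direction relative to DMSO. Parallel SRB staining tracks overt cytotoxicity.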
# [13] = read-out: Matrix Metallopeptidase 1 (MMP1), MMP1 (gene 4312); assay: BSK_MyoF_MMP1: BioMAP Diversity Plus: MyoF Assay for Matrix Metallopeptidase 1 (MMP1) Biomarker Activity (AID 2284268); conditions: primary human lung fibroblasts
# Procedure, shortened: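 Human lung fibroblast primary cells; MMP1 measured by ELISA 24 h after dosing, fitted in the positive direction relative to DMSO. Parallel SRB staining (0.1%, after 10% TCA fixation, 560 nm) assesses overt cytotoxicity.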
# [14] = read-out: TIMP metallopeptidase inhibitor 1 (TIMP1), TIMP1 (gene 7076); assay: BSK_MyoF_TIMP1: BioMAP Diversity Plus: MyoF Assay for TIMP metallopeptidase inhibitor 1 (TIMP1) Biomarker Activity (AID 2284269); conditions: primary human lung fibroblasts
# Procedure, shortened: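 Primary human lung fibroblasts, MyoF multiplex system; chemical exposure 24 h; TIMP-1 by ELISA; positive fitting direction vs DMSO control.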
# [15] = read-out: Matrix Metallopeptidase 1 (MMP1), MMP1 (gene 4312); assay: BSK_BF4T_MMP1: BioMAP Diversity Plus: BF4T Assay for Matrix Metallopeptidase 1 (MMP1) Biomarker Activity (AID 2284270); conditions: primary human bronchial epithelial cells with fibroblasts
# Procedure, shortened: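 MMP-1 quantified by ELISA in primary human bronchial epithelial/dermal fibroblast co-cultures, 24 hours post-dosing, with DMSO as baseline; parallel sulforhodamine B staining (560 nm) tracks overt cytotoxicity.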
# [16] = read-out: Matrix Metallopeptidase 3 (MMP3), MMP3 (gene 4314); assay: BSK_BF4T_MMP3: BioMAP Diversity Plus: BF4T Assay for Matrix Metallopeptidase 3 (MMP3) Biomarker Activity (AID 2284271); conditions: primary human bronchial epithelial cells with fibroblasts
# Procedure, shortened: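 MMP-3 level read by ELISA after 24 h chemical exposure of bronchial epithelial cell/dermal fibroblast co-cultures, fitted upward relative to DMSO. Parallel cultures stained with 0.1% SRB after TCA fixation gauge overt cytotoxicity.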
# [17] = read-out: Tissue plasminogen activator (tPA), PLAT (gene 5327); assay: BSK_BF4T_tPA: BioMAP Diversity Plus: BF4T Assay for Tissue plasminogen activator (tPA) Biomarker Activity (AID 2284272); conditions: primary human bronchial epithelial cells with fibroblasts
# Procedure, shortened: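 tPA level quantified by ELISA at 24 h post-treatment in bronchial epithelial/dermal fibroblast co-cultures, gain of signal scored against DMSO baseline. Parallel cultures stained with 0.1% SRB (560 nm) to flag overt cytotoxicity.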
# [18] = read-out: Plasminogen Activator Inhibitor-1 (PAI1), SERPINE1 (gene 5054); assay: BSK_BF4T_PAI1: BioMAP Diversity Plus: BF4T Assay for Plasminogen Activator Inhibitor-1 (PAI1) Biomarker Activity (AID 2284273); conditions: primary human bronchial epithelial cells with fibroblasts
# Procedure, shortened: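 PAI-1 levels quantified by ELISA 24 h post-dosing in bronchial epithelial cell plus dermal fibroblast cultures. Signal gain referenced to DMSO baseline. Sulforhodamine B total-protein staining of parallel wells checked cytotoxicity.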
# [19] = read-out: Plasminogen activator inhibitor-1 (PAI1), SERPINE1 (gene 5054); assay: BSK_MyoF_PAI1: BioMAP Diversity Plus: MyoF Assay for Plasminogen activator inhibitor-1 (PAI1) Biomarker Activity (AID 2284256); conditions: primary human lung fibroblasts
# Procedure, shortened: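 Primary human lung fibroblasts treated with chemical for 24 h; PAI-1 levels quantified by ELISA relative to DMSO. Cytotoxicity was assessed in parallel cultures by SRB total-protein staining (0.1% SRB after 10% TCA fixation, 560 nm).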
# [20] = BSK_MyoF_SRB: Viability Assessment in the BioMAP Diversity Plus: MyoF Assay (AID 2284267); conditions: primary human lung fibroblasts;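 further: total protein by SRB absorbance in parallel cultures as cytotoxicity measure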
# Procedure, shortened: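 Lung fibroblast cultures, 24 h post-dose; fix 10% TCA, stain 0.1% SRB, read 560 nm. Signal = total protein as cytotoxicity measure; fitted relative to DMSO negative control.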
smiles,measurement,setting,value
C=C(C)C(=O)OCC(F)(F)C(F)(F)C(F)(F)C(F)F,outcome,[1],inactive
same,outcome,[2],inactive
same,outcome,[3],inactive
same,outcome,[4],inactive
same,outcome,[5],inactive
same,outcome,[6],inactive
same,outcome,[7],inactive
same,outcome,[8],inactive
same,outcome,[9],inactive
same,outcome,[10],inactive
same,outcome,[11],inactive
same,outcome,[12],inactive
same,outcome,[13],inactive
same,outcome,[14],inactive
same,outcome,[15],inactive
same,outcome,[16],inactive
same,outcome,[17],inactive
same,outcome,[18],inactive
COC(F)(C(F)F)C(F)(F)F (stereo not given),outcome,[1],inactive
same,outcome,[2],inactive
same,outcome,[19],inactive
same,outcome,[3],inactive
same,outcome,[4],inactive
same,outcome,[6],inactive
same,outcome,[7],inactive
same,outcome,[8],inactive
same,outcome,[9],inactive
same,outcome,[10],inactive
same,outcome,[11],inactive
same,outcome,[12],inactive
same,outcome,[13],inactive
same,outcome,[14],inactive
same,outcome,[15],inactive
same,outcome,[16],inactive
same,outcome,[17],inactive
same,outcome,[18],inactive
O=C(O)CCC(F)(F)C(F)(F)C(F)(F)C(F)(F)C(F)(F)C(F)(F)C(F)(F)F,AC50,[1],4.26 µM (active)
same,outcome,[1],inactive
same,AC50,[2],1.39 µM (active) and 1.57 µM (active)
same,outcome,[19],inactive
same,outcome,[3],inactive
same,AC50,[4],726 nM (active)
same,outcome,[4],inactive
same,outcome,[6],inactive
same,outcome,[7],inactive
same,outcome,[8],inactive
same,outcome,[9],inactive
same,outcome,[10],inactive
same,outcome,[11],inactive
same,outcome,[12],inactive
same,outcome,[13],inactive
same,outcome,[14],inactive
same,outcome,[15],inactive
same,outcome,[16],inactive
same,outcome,[17],inactive
same,outcome,[18],inactive
O=S(=O)(O)CCC(F)(F)C(F)(F)C(F)(F)C(F)(F)C(F)(F)C(F)(F)C(F)(F)C(F)(F)F,AC50,[1],30 µM (active)
same,outcome,[1],inactive
same,outcome,[2],inactive
same,outcome,[19],inactive
same,AC50,[3],30 µM (active)
same,outcome,[3],inactive
same,AC50,[4],15.1 µM (active) and 8.3 µM (active)
same,outcome,[5],inactive
same,outcome,[6],inactive
same,outcome,[7],inactive
same,outcome,[8],inactive
same,outcome,[9],inactive
same,outcome,[10],inactive
same,outcome,[11],inactive
same,outcome,[12],inactive
same,outcome,[20],inactive
same,outcome,[13],inactive
same,outcome,[14],inactive
same,outcome,[15],inactive
same,outcome,[16],inactive
same,outcome,[17],inactive
same,outcome,[18],inactive
C=CC(=O)OCCC(F)(F)C(F)(F)C(F)(F)C(F)(F)F,outcome,[1],inactive
same,outcome,[2],inactive
same,outcome,[3],inactive
same,outcome,[4],inactive
same,outcome,[6],inactive
same,outcome,[7],inactive
same,outcome,[8],inactive
same,outcome,[9],inactive
same,outcome,[10],inactive
same,outcome,[11],inactive
same,outcome,[12],inactive
same,outcome,[20],inactive
same,outcome,[13],inactive
same,outcome,[14],inactive
same,outcome,[15],inactive
same,outcome,[16],inactive
same,outcome,[17],inactive
same,outcome,[18],inactive
OCC(O)CC(F)(F)C(F)(F)C(F)(F)C(F)(F)C(F)(F)C(F)(F)C(F)(F)C(F)(F)F (stereo not given),outcome,[1],inactive
same,outcome,[2],inactive
same,outcome,[19],inactive
same,outcome,[3],inactive
same,outcome,[4],inactive
same,outcome,[6],inactive
same,outcome,[7],inactive
same,outcome,[8],inactive
same,outcome,[9],inactive
same,outcome,[10],inactive
same,outcome,[11],inactive
same,outcome,[12],inactive
same,outcome,[20],inactive
same,outcome,[13],inactive
same,outcome,[14],inactive
same,outcome,[15],inactive
same,outcome,[16],inactive
same,outcome,[17],inactive
same,outcome,[18],inactive

# From PubChem BioAssay (EPA / NIEHS)
